Laboratory results taken from the supplement of paper PMC10515830.
Structures can show the parent of a compound that is named as a salt.

How the values were obtained:
Details in all cases: 10 µM; exposure time 6 h
[1] = tested on: Danio rerio larvae (5 dpf); assay: difference in excitability vs DMSO (percentage points); higher = more excitable than DMSO
Outline: (§1)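 Wild-type zebrafish larvae at 5 dpf were kept in 96-well plates and exposed for 6 h to 100 µL egg water holding library compound at a final concentration of 10 µM. From 3 h into exposure, the plates were held at 28.5 ℃ and photographed every 6 s through a 3-h programme of moving lines and 100 ms, 400Hz tones. Each behaviour was scored by Z-LaP Tracker, a DeepLabCut model, and averaged over 48 larvae per compound. Every value gives the compound mean minus the vehicle control mean, in percentage points.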

[2] = tested on: Danio rerio larvae (5 dpf); assay: difference in startle response vs DMSO (percentage points); higher = stronger startle than DMSO
Outline: as §1

[3] = tested on: Danio rerio larvae (5 dpf); assay: difference in activity during first hour vs DMSO (percentage points); higher = more activity than DMSO
Outline: as §1

[4] = tested on: Danio rerio larvae (5 dpf); assay: difference in habituation to acoustic stimuli vs DMSO (percentage points); higher = more habituation than DMSO
Outline: as §1

[5] = tested on: Danio rerio larvae (5 dpf); assay: difference in combined optomotor response to red, green and blue moving lines vs DMSO (percentage points); higher = stronger optomotor response than DMSO
Outline: as §1

| SMILES | difference in excitability [1] | difference in startle response [2] | difference in activity during first hour [3] | difference in habituation to acoustic stimuli [4] | difference [5] |
| --- | --- | --- | --- | --- | --- |
| Cc1ccnc2c1NC(=O)c1cccnc1N2C1CC1 [Nevirapine] | 0.772 | 3.61 | -2.89 | -2.11 | -3.5 |
| CCCc1nc2c(C)cc(-c3nc4ccccc4n3C)cc2n1Cc1ccc(-c2ccccc2C(=O)O)cc1 [Telmisartan] | 14.6 | -11.8 | 9.61 | -3.85 | -8.32 |
| Nc1nnc(-c2cccc(Cl)c2Cl)c(N)n1 [Lamotrigine] | 4.96 | -1.15 | -6.88 | 4.75 | 8.87 |
| CC1(C)O[C@@H]2C[C@H]3[C@@H]4CCC5=CC(=O)C=C[C@]5(C)[C@@]4(F)[C@@H](O)C[C@]3(C)[C@]2(C(=O)CO)O1 [Triamcinolone acetonide] | -3.81 | -2.41 | 12.6 | 3.46 | 7.94 |
| Cn1c(=O)c2[nH]cnc2n(C)c1=O [Aminophylline] | 4.39 | 0.67 | 2.88 | -3.14 | 8.05 |
| CC(=O)N1CCN(c2ccc(OCC3COC(Cn4ccnc4)(c4ccc(Cl)cc4Cl)O3)cc2)CC1 (stereo not given) [Ketoconazole] | 8 | 3.5 | -5.85 | -0.327 | 5.96 |
| O=C(O)CCCc1ccccc1 [Sodium 4-Phenylbutyrate] | -1.36 | 2.31 | -3.38 | 1.43 | 5.24 |
| COc1cc(C(=O)NS(=O)(=O)c2ccccc2C)ccc1Cc1cn(C)c2ccc(NC(=O)OC3CCCC3)cc12 [Zafirlukast] | 3.02 | -0.95 | 17.6 | 4.84 | -0.091 |
| N#CC[C@H](C1CCCC1)n1cc(-c2ncnc3[nH]ccc23)cn1 [Ruxolitinib (phosphate)] | -1.61 | 4.35 | 6.14 | -4.72 | 17.9 |
| CCc1nn(CCCN2CCN(c3cccc(Cl)c3)CC2)c(=O)n1CCOc1ccccc1 [Nefazodone (hydrochloride)] | 9.32 | -3.06 | 29.1 | -9.41 | -10.9 |
| COC(=O)C1=C(C)NC(C)=C(C(=O)OC(C)C)C1c1cccc2nonc12 (stereo not given) [Isradipine] | 11.7 | -10.9 | -0.814 | -7.82 | -17.2 |
| CC/C(=C(\c1ccccc1)c1ccc(OCCN(C)C)cc1)c1ccccc1 [Tamoxifen (citrate)] | -1.02 | -2.65 | 14.8 | -2.18 | -15.8 |
| CN(C)[C@@H]1C(O)=C(C(N)=O)C(=O)[C@@]2(O)C(O)=C3C(=O)c4c(O)cccc4[C@@](C)(O)[C@H]3C[C@@H]12 [Tetracycline (hydrochloride)] | 5.28 | 1.04 | 2.06 | -0.0493 | -5.79 |
| Cn1cnc2c(F)c(Nc3ccc(Br)cc3F)c(C(=O)NOCCO)cc21 [Binimetinib] | -0.212 | -0.502 | 15.3 | -0.78 | 7.07 |
| CN(C)CCOc1ccc(/C(=C(/CCCl)c2ccccc2)c2ccccc2)cc1 [Toremifene (citrate)] | 4.69 | -6.57 | 9.64 | -7.15 | -13.3 |
| COc1ccnc(C[S+]([O-])c2nc3cc(OC(F)F)ccc3[nH]2)c1OC (stereo not given) [Pantoprazole] | 1.4 | 2.07 | 3.07 | -4.45 | 5.14 |
| COc1ccccc1Oc1c(NS(=O)(=O)c2ccc(C(C)(C)C)cc2)nc(-c2ncccn2)nc1OCCO [Bosentan] | 11.1 | -7.54 | 2.38 | 2.24 | -0.979 |
| CO[C@H]1C[C@@H]2CC[C@@H](C)[C@@](O)(O2)C(=O)C(=O)N2CCCC[C@H]2C(=O)O[C@H]([C@H](C)C[C@@H]2CC[C@@H](OC(=O)C(C)(CO)CO)[C@H](OC)C2)CC(=O)[C@H](C)/C=C(\C)[C@@H](O)[C@@H](OC)C(=O)[C@H](C)C[C@H](C)/C=C/C=C/C=C/1C [Temsirolimus] | 7.02 | -6.86 | -1.53 | 4.35 | 0.433 |
| Cc1cccc(Nc2ccccc2C(=O)O)c1C [Mefenamic Acid] | 6.54 | -1.5 | -5.95 | -12.8 | -15.5 |
| CCCNCC(O)COc1ccccc1C(=O)CCc1ccccc1 (stereo not given) [Propafenone (hydrochloride)] | 14.4 | -3.28 | 8.84 | 0.424 | 6.51 |
| CC(C)(C)NCC(O)COc1cccc2c1CCC(=O)N2 (stereo not given) [Carteolol (hydrochloride)] | 4.97 | -3.33 | 6.77 | 1.1 | 4.95 |
| N[C@@H](Cc1cc(I)c(Oc2cc(I)c(O)c(I)c2)c(I)c1)C(=O)O [L-Thyroxine] | 12.1 | -4.02 | 7.61 | -1.15 | 1.95 |
